Measurements reported in ChEMBL document CHEMBL3988442, “University of Dundee, Small-Polar-MMV Screening Library” (2021).
The campaign covered roughly 48,000 compounds. About 13,000 (27%) showed an effect of 50% or more. This is one part of the list.

system: Wolbachia pipientis; assay: Anti-Wolbachia Cell-Based Screen; type: functional; set-up: scale not given: in the data most compounds retested in dose-response had high values; details: 5 µM

Row | SMILES | Percent Effect
1 | CCc1nc(C2CCCN(c3nccc(C)n3)C2)no1 (configuration not stated) | -0.3429%
2 | O=C1NCCO[C@H]2CN(C(=O)CC3Cc4ccccc4C3)CC[C@@H]12 | -17.08%
3 | CC(C)C(=O)N1CCC2(COCc3cnc(-c4cccnc4)nc32)C1 (configuration not stated) | 110.7%
4 | COc1ccnc(N2Cc3cnc(C(C)(C)C)nc3C2)n1 | -13.37%
5 | O=C(NCCSC1CCCC1)c1ccc(F)cc1F | 11.89%
6 | COC(=O)c1ccc(NC2CCN(CC(F)(F)F)C2=O)cc1C (configuration not stated) | 4.628%
7 | COc1ccccc1CN(C)c1nc2c(cnn2C)c(=O)[nH]1 | -4.184%
8 | O=C(c1ccc(-n2cccn2)nc1)N1CCC(c2ccc(O)cc2)CC1 | -5.1%
9 | CN(C)C(=O)CN(C)C(=O)c1cnc(Cc2ccc(F)cc2)s1 | -0.8881%
10 | COc1ccc(OCC(=O)NS(=O)(=O)c2cc(C)ccc2C)cc1 | 6.123%
11 | Cc1nccn1C1CCCN(C(=O)Cc2cn3ccccc3n2)C1 (configuration not stated) | 129.5%
12 | COCc1cccc(NC(=O)N(C)Cc2ncc(C)c(OC)c2C)c1 | -2.673%
13 | O=C(CC1CC1)NCc1cn2c(n1)CN(Cc1nccs1)CC2.O=C(O)C(F)(F)F | 17.65%
14 | COc1ncnc(N(C)C)c1NC(=O)c1cscc1C | -1.164%
15 | COCCC1(C(=O)O)CCCN(Cc2cc3c(cc2C)OCO3)C1 (configuration not stated) | 0.3642%
16 | COCC(NC(=O)NCc1sccc1C)c1ccco1 (configuration not stated) | -5.912%
17 | O=C(c1cn(CCN2CCCCC2)nn1)N1CCSCC1 | 10.37%
18 | CC(=O)Nc1nc(-c2ccc(C)c(C)c2)c[nH]1 | -24.79%
19 | CCC(C)NC(=O)c1ccc(CNC(=O)CC(C)(C)C)cc1 (configuration not stated) | 3.529%
20 | Cc1noc([C@@H]2C[C@H]3OCC[C@H]3N(S(=O)(=O)c3ccccc3)C2)n1 | 116%
21 | Cc1cc(C(=O)NCC(c2ccsc2)N(C)C)no1 (configuration not stated) | 113.7%
22 | CCCn1ncc(-c2nc3c(cnn3CC)[nH]2)c1C | -25.23%

Row | SMILES | Percent Effect
23 | O=C1CN(Cc2nnc(-c3ccccc3Br)o2)CCN1 | -2.201%
24 | c1ncn(CC2CN(Cc3noc(C4CC4)n3)CCO2)n1 (configuration not stated) | 0.6807%
25 | Cc1nc(CNC(=O)N(Cc2ccccc2)CC(C)(C)O)oc1C | -21.53%
26 | COC[C@H]1CCC[C@]12CN(S(=O)(=O)c1cccs1)CCO2 | -5.962%
27 | CN(Cc1ncc[nH]1)S(=O)(=O)c1cccc(C(=O)N2CCOCC2)c1 | -7.295%
28 | COCCN(CCOC)C(=O)NC1CCCCC1 | -2.793%
29 | COc1ncccc1CNC(=O)c1csc(Br)c1 | -3.895%
30 | CN(C)CC(=O)N1Cc2ncn(C)c2C(COCC2CCOCC2)C1 (configuration not stated) | 11.09%
31 | Cc1ccccc1-c1csc2c(=O)[nH]c(N3CCCC(C(=O)O)C3)nc12 (configuration not stated) | 12.14%
32 | CCOCC(=O)N1CCC(Oc2ccc(C(F)(F)F)cn2)CC1 | 5.97%
33 | Cn1c2c(c(=O)n1C)CN(C(=O)c1cccc(F)c1)CCC2 | 83.47%
34 | CS(=O)(=O)N1CCN(c2ccc(Nc3ccccn3)nn2)CC1 | 2.595%
35 | O=C(NCCc1ccncc1)[C@@H]1CC[C@@H]2[C@@H](CCN2Cc2ccco2)O1.O=C(O)C(F)(F)F.O=C(O)C(F)(F)F | -6.425%
36 | COc1c(C2CCCN2C(=O)c2ccc3c(c2)OCO3)c(C)nn1C (configuration not stated) | 110.4%
37 | Fc1ccc(Cn2ncc3c2CN(c2ncccn2)C3)cc1 | -12.4%
38 | Cc1cnn(CC2CCCN2CC(=O)NCc2ccccn2)c1 (configuration not stated) | 118.9%
39 | Cc1cc(=O)c2ccccc2n1CC1CCN(C(C)C)C1 (configuration not stated) | -7.176%
40 | CN(CCc1ccccn1)C(=O)c1ccccc1F | -16.13%
41 | Cc1cc(C(C)(O)CNC(=O)c2ccc(Br)o2)c(C)o1 (configuration not stated) | -12.89%
42 | Cc1cnn(C2CN(CC(=O)NCC3(c4ccccc4)CCC3)C2)c1 | -4.16%
43 | CCCc1cc(=O)[nH]c(-c2cccc(CN3CCCCCC3)c2)n1 | 2.31%
44 | CN(Cc1ccc2nonc2c1)C(=O)CCc1cc2n(n1)CCCNC2 | -9.744%

Row | SMILES | Percent Effect
45 | CC(=O)N1N=C(c2ccco2)OC1C(=O)N(C)CCc1ccccc1 (configuration not stated) | 108.8%
46 | CN(C)CCNC(=O)c1ccc2ccc(N(C)CC3CC3)n2c1 | 115.7%
47 | CC(C)(C)OC(=O)CNC(=O)CCc1nnc(-c2ccsc2)o1 | -11.15%
48 | COc1ccc(C(=O)N(Cc2cnn(C)c2)C(C)C)cc1OC(F)F | 110.3%
49 | Cc1cn[nH]c1C1COCCN1Cc1cscn1 (configuration not stated) | 126.8%
50 | CN1CCC(N2C[C@H](O)C[C@H]2c2nc(Cc3ccccc3)no2)CC1 | -1.075%
51 | CC(NC(=O)C1CC1)c1cc(O)nc(-c2cccnc2)n1 (configuration not stated) | 92.57%
52 | O=C(NCC(O)COc1cccc(F)c1)C1(c2ccc(F)cc2)CC1 (configuration not stated) | -1.107%
53 | CC(=O)Nc1nc(C(=O)NC(C)c2ccc(C#N)cc2)cs1 (configuration not stated) | 80.7%
54 | Cc1ccc(CN(CCCO)Cc2nc3ccccc3[nH]2)s1 | -7.789%
55 | CCn1cnnc1C1CCN(C(=O)c2cccc(C)c2C)CC1 | 94.12%
56 | CCN(CC)S(=O)(=O)N1CCCC(c2nccn2Cc2ccncc2)C1 (configuration not stated) | 6.265%
57 | CCc1nnsc1C(=O)N1CCCN(Cc2ccc(F)cc2)CC1 | 12.06%
58 | Fc1ccc(-c2c[nH]c([C@@H]3COCCN3)n2)cc1 | -3.188%
59 | CC(C)C(C(=O)N1CCCN(Cc2cnn(C)c2)CC1)n1cncn1 (configuration not stated) | -6.037%
60 | Clc1ccc2cccnc2c1CN1CCn2c(nnc2C2CC2)C1 | -29.6%
61 | COc1ccccc1C(=O)N1CCCC1c1nncn1CC(C)C (configuration not stated) | 2.233%
62 | CN(C)Cc1ccnc(C2CN(Cc3c(F)cccc3F)CCO2)n1 (configuration not stated) | 127%
63 | CCN1CCn2nc(CCC(=O)N3CCCC3)cc2C1 | 0.2115%
64 | CNC(=O)[C@H]1C[C@@H]2CN(Cc3ccc(C)cc3)C[C@H]1O2.O=C(O)C(F)(F)F | 103.7%
65 | CCOc1cccc(COC(=O)c2cc(C)on2)n1 | 106.6%
66 | Cn1cc(CN2CCOC3(CCCN(C(=O)c4ccco4)C3)C2)cn1.O=C(O)C(F)(F)F (configuration not stated) | -10.52%

Row | SMILES | Percent Effect
67 | Cc1ccc(NCc2ncc(C(C)(C)C)o2)c(Cl)c1 | -11.33%
68 | CC(C)n1cnnc1CN1C(=O)CCc2ccccc21 | -28.4%
69 | O=C(C1CC1)N1C[C@@H](F)[C@@H](OCc2nc3cc(F)ccc3[nH]2)C1 | -13.75%
70 | CCOC(=O)N1CCN(c2nc(CCN)nc3sc(C)c(C)c23)CC1 | -2.539%
71 | CCN1CCC2(CC1)C(=O)N(c1ccc(C)nc1)CCN2CC(C)C.O=C(O)C(F)(F)F | -13.38%
72 | Cc1ccnn1CC(=O)N1CCN(C2CCc3ccccc3C2)CC1 (configuration not stated) | -4.494%
73 | FC(F)(F)Oc1ccc(-c2c[nH]c([C@@H]3COCCN3)n2)cc1 | -3.996%
74 | COc1ccc(CN2C[C@H](O)C[C@H]2c2nc(-c3ccccc3)no2)cc1 | 10.67%
75 | Cc1cc(C(=O)N2CCN(c3nc4c(F)cccc4s3)CC2)no1 | 123.7%
76 | O=c1c2cccnc2cnn1CC(O)c1cccc(C(F)(F)F)c1 (configuration not stated) | 6.556%
77 | CCN1CCN(C[C@@H]2CN(c3ncc(Cl)cc3F)C[C@@H]2CO)CC1 | 3.895%
78 | O=C1COc2ccc(C(=O)NS(=O)(=O)c3ccc(F)cc3F)cc2N1 | 1.32%
79 | CCCS(=O)(=O)N1CCn2cc(CNc3ccccn3)nc2C1.O=C(O)C(F)(F)F | -1.498%
80 | CCN1CCC(CNC(=O)NCc2cc(-c3ccc(C)cc3)no2)C1 (configuration not stated) | 6.048%
81 | CN1CC2(CCN(C(=O)c3ccc(=O)n(C)c3)CC2)CC1=O | 119.6%
82 | CC(C)c1cccc(-n2cc(O)c(C(N)=O)n2)c1 | -1.55%
83 | Cc1cnc(CN(C)C2CCN(CCc3ccccn3)CC2)cn1 | 10.61%
84 | O=C(C1CCCOC1)N1CCN(CC(F)(F)F)c2ccccc21 (configuration not stated) | 120.4%
85 | FC(F)(F)c1cc(C2CCCN(Cc3ccncc3)C2)n[nH]1 (configuration not stated) | -5.824%
86 | O=C(NC1CCCC1)NC1CCC(C(=O)N2CCSCC2)CC1 (configuration not stated) | 9.425%
87 | Cc1ccc(N2CC[C@]3(O)CCN(CCN4CCCC4=O)C[C@@H]3C2)nn1 | -23.37%
88 | OCC1CCCN1c1cc(N2CCN(c3ccccn3)CC2)ncn1 (configuration not stated) | 2.004%

Row | SMILES | Percent Effect
89 | CCn1cc(CN2CCN(Cc3cccc(OC)c3)C(=O)C2)cc1C#N | -7.886%
90 | Cn1cc(C(=O)N2CCCC(c3cnccn3)C2)cn1 (configuration not stated) | 131%
91 | Cn1cnc(S(=O)(=O)NCCCN2CCCC2)c1Cl | 98.8%
92 | O=c1c2sccc2nc2n1CCN(Cc1cccs1)CC2 | 5.975%
93 | CCn1cc(C#N)c(=O)c2cc(Br)ccc21 | -20.97%
94 | CC(C(=O)Nc1ccc(N2CCCCC2)nc1)n1cncn1 (configuration not stated) | 95.56%
95 | COc1ccc(-c2ccnc3nc(N4CCCC4)[nH]c(=O)c23)cc1OC | 143.1%
96 | O=C(CSCc1ccccn1)N(Cc1ccsc1)C1CC1 | -10.63%
97 | NC(=O)c1ccc(OCCCN2CCC3(CC2)OCCCC3O)cc1 (configuration not stated) | 101.3%
98 | COCCCNC(=O)N1CCC(CNC(=O)c2cnn(C)c2)CC1 | 114%
99 | COc1cccc(C(=O)N2CCCC(c3cc(C)[nH]n3)C2)c1OC (configuration not stated) | 3.009%
100 | Cc1cc(NC(=O)Cn2ccc(-c3ccc4c(c3)OCO4)n2)n(C)n1 | 140.3%
101 | CC1c2ncc(COc3cccnc3)n2CCN1C(=O)C1=CCCC1.O=C(O)C(F)(F)F (configuration not stated) | 6.564%
102 | O=C(Cc1ccc2c(c1)OCO2)N1CCN(c2ccncc2)CC1 | -22.19%
103 | O=C(CC1CC1)NC[C@]12COC[C@H]1CN(c1ncccn1)C2.O=C(O)C(F)(F)F | -5.322%
104 | Cc1nn(C)c2cn(C(C)C(=O)NCc3cccnc3)nc12 (configuration not stated) | 6.41%
105 | Cc1ccc(CNC(=O)c2ccc(S(=O)(=O)N3C[C@@H]4C[C@H]3CN4)cc2)o1 | 13.35%
106 | COc1c(NS(=O)(=O)c2cc(C)ccc2C)c(C)nn1C | 9.711%
107 | Cc1ccc(CS(=O)(=O)N2Cc3c(CN(C)C)nn(C)c3C2)cc1.O=C(O)C(F)(F)F | 96.76%
